The campaign covered roughly 200,000 compounds. About 50 (0.03%) were called active. Shown is part of a subset that was picked to be rich in actives. Measured potencies and affinities stand elsewhere. Unmarked numbers belong to inactive results. How the calls were made is not given here.
target: Alkaline phosphatase, tissue-nonspecific isozyme (Homo sapiens) (UniProt P05186); test: human TNAP enzyme activators, primary screen, biochemical, luminescent, no phosphate acceptor, uHTS (AID 1001); conditions: purified TNAP, luminescent activation assay, at 20 µM, stronger effect = higher value
Sequence (P05186 whole entry, looked up): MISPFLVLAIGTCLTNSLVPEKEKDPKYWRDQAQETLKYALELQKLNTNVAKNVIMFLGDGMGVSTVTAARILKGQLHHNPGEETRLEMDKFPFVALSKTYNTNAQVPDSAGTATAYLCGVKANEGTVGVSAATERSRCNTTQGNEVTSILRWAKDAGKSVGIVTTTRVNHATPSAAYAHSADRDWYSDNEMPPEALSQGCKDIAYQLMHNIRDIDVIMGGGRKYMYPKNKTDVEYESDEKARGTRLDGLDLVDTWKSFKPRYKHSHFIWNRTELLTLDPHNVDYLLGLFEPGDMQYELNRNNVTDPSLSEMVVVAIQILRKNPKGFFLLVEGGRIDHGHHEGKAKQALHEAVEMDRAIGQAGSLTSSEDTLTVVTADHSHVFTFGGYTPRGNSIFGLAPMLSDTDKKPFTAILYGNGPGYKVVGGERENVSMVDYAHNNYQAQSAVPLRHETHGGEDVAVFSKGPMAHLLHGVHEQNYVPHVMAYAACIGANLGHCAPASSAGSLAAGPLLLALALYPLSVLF

Row | SMILES | activation fold
1 | CCNC(=S)NNC(=O)c1cc(C)nc2ccccc12 | 1.7
2 | Cc1ccc(CC(=O)Nc2nc3ccccc3s2)cc1 | 1
3 | Cn1ncc2c(NNC(=O)c3ccc(Cl)cc3Cl)ncnc21 | 2.4
4 | CC(C)CCC(C(=O)O)C(C)CC(=O)NNC(=O)c1ccco1 (stereo unspecified) | 1.1
5 | COc1ccccc1NC(=S)NNC(=O)c1nn(C)c(C)c1Cl | 1.2
6 | Cn1c(NCCCO)nc2c(c1=O)C1(CCCCC1)Cc1ccccc1-2 | 1
7 | OCCCN1c2ccccc2Nc2nnc(-c3ccccc3)cc21 | 1.5
8 | Cc1sc(NC(=O)CSc2nnc(COc3ccc(Cl)cc3)n2C)c(C#N)c1C | 1.1
9 | CCOCCCNC(=O)CCC(=O)NNc1nc2ccccc2c2nc(-c3ccccc3)nn12 | 2.1
10 | Cc1ccc(C)c(NC(=O)CS(=O)(=O)c2c[nH]c3ccccc23)c1 | 1
11 | O=[N+]([O-])c1ccccc1-c1cc(-c2ccccc2O)n[nH]1 | 2.1
12 | CC(C)OC(=O)C1C2C=CC3(CN(C(C)c4ccc(Br)cc4)C(=O)C13)O2 (stereo unspecified) | 1.1
13 | CCCCC(=O)Nc1ccc(C(=O)OC2CCCCC2)cc1 | 1
14 | COc1ccc(/C=C2\SC(=O)N(CC(=O)NNC(=O)c3ccccc3O)C2=O)cc1OC | 2.4
15 | COc1ccc(N/C=C\C(=O)c2ccc(Br)cc2)cc1OC | 1.1
16 | CCN1/C(=C/C(C)=C/c2sc3ccccc3[n+]2CC)Sc2ccccc21 | 0.4
17 | O=C1c2ccc(Br)cc2C(=O)N1c1ccc(Cc2ccncc2)cc1 | 1.1
18 | CCS(=O)(=O)N1CCC(NC(=O)c2ccco2)CC1 | 1.1
19 | Cn1c(=O)c2c(nc(N/N=C3\CCCc4ccccc43)n2Cc2ccc(F)cc2)n(C)c1=O | 2.2
20 | Cc1c(-n2cccc2C=O)cccc1[N+](=O)[O-] | 1.6
21 | O=C(NNC(=O)C(c1ccccc1)c1ccccc1)c1ccccn1 | 1.5
22 | Cc1cc(C)cc(CC(Cc2nc3ccccc3[nH]2)c2nc3ccccc3[nH]2)c1 (stereo unspecified) | 1.6
23 | COCCNC(=S)N/N=C(\C)c1ccccc1OC | 1.1

Row | SMILES | activation fold
24 | c1ccc2c(c1)Nc1nccnc1S2 | 1
25 | O=C(CSc1nnc(C2COc3ccccc3O2)o1)Nc1nccs1 (stereo unspecified) | 1.2
26 | CCOC(=O)N1CCC(NC(=O)CSc2cc(=O)n(CC)c3ccccc23)CC1 | 1.2
27 | O=C(CN1C(=O)S/C(=C\c2ccccc2)C1=O)NNC(=O)c1ccccc1O | 2.2
28 | CNC(=O)N(O)C1N(C)C(=O)N(Cc2ccccc2)C1(C)C (stereo unspecified) | 1.1
29 | COCc1nnc(NC(=O)c2ccc(OC)cc2OC)s1 | 1.1
30 | O=C(CSc1nnc(-c2ccncc2)n1Cc1ccccc1)NCCc1ccccc1 | 1.2
31 | Cc1cc(NC(=O)CN2CCN(C)CC2)no1 | 1.1
32 | CCOC(=O)CNC(=O)C(CO)NC(=O)OCc1ccccc1 (stereo unspecified) | 1.1
33 | CCOC(=O)/C(N=Nc1sc(C(=O)OCC)c(C)c1C(=O)OCC)=C(\C)O | 1
34 | C=CCN(CC=C)C(=O)C1CCC(C(=O)N(CC=C)CC=C)CC1 (stereo unspecified) | 1
35 | CCOc1ccccc1-c1c2cc(O)c(=O)cc-2oc2cc(O)c(O)cc12 | 0.6
36 | CCOC(=O)C1(Cc2cccc(OC)c2)CCN(Cc2cnc(C)s2)CC1 | 1
37 | Cc1cc([N+](=O)[O-])nn1CC(=O)Nc1cc(F)ccc1F | 1
38 | CC(C)CCN1CC(O)=C(c2nc3ccccc3[nH]2)C1=N | 2
39 | Cn1c(N/N=C2\CCCc3ccccc32)nc2c1c(=O)n(Cc1ccccc1)c(=O)n2C | 2.9
40 | Cn1c(=O)c2c(ncn2CC(=O)N/N=C/c2ccco2)n(C)c1=O | 1.1
41 | O=C(O)c1ccc(CNC(=O)c2ccc(C(F)(F)F)cc2)cc1 | 1
42 | O=C(CCN1C(=O)/C(=C/c2ccccc2)SC1=S)NNC(=O)c1cccnc1 | 1.6
43 | O=c1cc(N2CCc3ccccc3C2)[nH]c(=O)n1Cc1ccc(F)cc1 | 1
44 | COc1cccc(C(=O)NNC(=O)c2ccccc2-n2cccc2)c1 | 1.3
45 | CCCCNC(=O)CCC(=O)NNc1nc2ccccc2c2nc(-c3ccccc3)nn12 | 1.6
46 | Cc1ccc(NC(=O)c2cccc(S(C)(=O)=O)c2)cc1 | 1.1

Row | SMILES | activation fold
47 | CCn1c(CNc2ccc(C(=O)O)cc2)nc2ccccc21 | 1.1
48 | CCCCN1CNC(=S)N(Cc2ccccc2)C1 | 0.9
49 | C=CCNC(=S)NNC(=O)C(CCCC)CC(C)O (stereo unspecified) | 1.7
50 | N=c1c2c(-c3ccccc3)c(-c3ccccc3)n(Cc3ccco3)c2ncn1CCCn1ccnc1 | 2.7
51 | CCN(CC)c1ccc(C=Nc2ccc(C)cc2)c(O)c1 | 0.9
52 | CCC(C)NC(=O)CSC1=Nc2ccccc2C2=NC(c3ccccc3)C(=O)N12 (stereo unspecified) | 1
53 | CCc1ccc(CNC(=O)Cn2nc(-c3ccccc3)ccc2=O)cc1 | 1
54 | Cc1ccc(/C=N/NC(=O)c2nn(C)cc2Cl)cc1 | 1.1
55 | O=C(CCN1C(=O)/C(=C\c2ccccc2)SC1=S)NNC(=O)c1cccnc1 | 1.6
56 | CC(=O)OCCCN1C(=O)c2ccc(Br)cc2C1=O | 1
57 | O=C1N(CCCCN2C(=O)C3(OCCO3)c3ccccc32)c2ccccc2C12OCCO2 | 1.2
58 | CC[n+]1c(/C=C/C=C/N(C(C)=O)c2ccccc2)sc2ccccc21 | 0.7
59 | Cc1cc([N+](=O)[O-])nn1CC(=O)Nc1ccc(F)cc1 | 1.1
60 | CCNC(=S)NC1CC2CCC(C1)N2Cc1ccccc1 (stereo unspecified) | 1
61 | COc1ccc(C(C)=O)c(Oc2nc(CN3CCOCC3)nc3scc(-c4cccs4)c23)c1 | 1
62 | O=C(OCc1cc2ccccc2[nH]c1=O)C1CCCO1 (stereo unspecified) | 1.1
63 | Cc1cc(N2CCCCC2)nc(NCc2ccccc2)n1 | 1
64 | CC(C)N1CCC2(CC1)C(C#N)=C(N)NC(S)=C2C#N | 5.8 (active)
65 | COc1ccc(NC(=O)CC2C(=O)N(Cc3cccs3)C(=S)N2C(C)C)cc1 (stereo unspecified) | 1.1
66 | COc1ccc(/C=C2/SC(=O)N(CC(=O)NCCC(C)C)C2=O)cc1OC | 1.1
67 | O=C(Nc1ccccc1-c1ccccc1)NC1CC2CCCC(C1)N2Cc1ccc(F)cc1 (stereo unspecified) | 2.7
68 | Cn1c(C(=O)NCC2CCCO2)cc2c(=O)n(C)c3ccccc3c21 (stereo unspecified) | 1.1
69 | O=C(OCC1O[C@@H](OC(=O)c2cc(O)c(O)c(O)c2)[C@@H](OC(=O)c2cc(O)c(O)c(O)c2)[C@@H](OC(=O)c2cc(O)c(O)c(O)c2)[C@@H]1OC(=O)c1cc(O)c(O)c(O)c1)c1cc(O)c(O)c(O)c1 (stereo partly specified) | 3 (active)

Row | SMILES | activation fold
70 | Cc1cc(Cl)ccc1OCC(=O)NCCOC(=O)Nc1sc(=S)n(C)c1C | 1.2
71 | Cc1nn(CC(=O)NC2C(=O)N3C(C(=O)O)=C(CSc4nnnn4C)CSC23)cc1Br (stereo unspecified) | 1.2
72 | COc1ccc(NC(=S)N2CCCC2c2ccc(OC)c(OC)c2)cc1 (stereo unspecified) | 0.9
73 | Cc1cccc(C)c1NC(=O)C1(N(Cc2ccco2)C(=O)c2ccccn2)CCCC1 | 1
74 | CCOc1ccccc1NC(=O)NC1CC2CCCC(C1)N2Cc1nnnn1CCc1ccccc1 (stereo unspecified) | 1.4
75 | Cc1cccc(-c2nsc(SCC(=O)N3CCCC3)n2)c1 | 1.1
76 | CC(C)CNC(=O)C(=O)NNC(=O)c1ccco1 | 1.1
77 | Cc1nc(Nc2nc(CSc3nc4ccccc4[nH]3)cc(=O)[nH]2)nc2ccccc12 | 2.5
78 | Clc1ccc(OCCn2ccnc2)c(Cl)c1 | 1
79 | COC(=O)c1cc(O)c(O)c(O)c1 | 1
80 | OC(Cn1ccnc1)c1ccc(Cl)cc1Cl (stereo unspecified) | 1
81 | O=S(=O)(Nc1ccc2c(c1)OCO2)c1ccccc1 | 1.1
82 | O=C(NCCCn1ccnc1)/C(=C\c1cccnc1)NC(=O)c1ccccc1F | 1
83 | COc1ccccc1CC(Cc1nc2ccccc2[nH]1)c1nc2ccccc2[nH]1 (stereo unspecified) | 2.8
84 | COc1ccc(CN2CCNC(=O)C2CC(=O)NCc2ccc(C)s2)c(OC)c1 (stereo unspecified) | 1.1
85 | CC(C)(Oc1ccc(Cl)cc1)C(=O)NCc1ccc(S(N)(=O)=O)cc1 | 1.2
86 | COc1cccc(OCCOCCNCCO)c1 | 1.1
87 | O=C(CCC(=O)Nc1ccc(Cl)cc1Cl)NNC(=O)Nc1ccccc1 | 1.3
88 | CN(C)CCNC(=O)c1ccc(-c2nn(C)c(=O)c3ccccc23)cc1 | 1.1
89 | Cc1ccc(-c2csc(NC(=O)CSC3=NCCS3)n2)cc1 | 1.1
90 | CNC(=S)NNC(=O)c1ccc2c(c1)OCO2 | 1.6
91 | C/C(=N\NC(=O)c1nn(C)cc1Cl)c1ccncc1 | 1.2

From PubChem BioAssay AID1001 (Sanford-Burnham Center for Chemical Genomics, 2008)
